Measured values as given in PubChem BioAssay (EPA / NIEHS).
Calls of active or inactive are those of the source. The calls were made as follows: active = hit-call score of the fitted dose curve at least 0.9, where 1 is the maximum; inactive = score below 0.9.

Experiment: ATG_CRE_CIS: Attagene CIS-FACTORIAL HepG2 Assay for human cAMP Responsive Element (CRE) binding protein 3 (AID 2282926)
Conditions: HepG2 CRE cis-reporter, Attagene multiplexed mRNA; actives raise or lower the signal
Description: ATG_CIS is a cell-based, multiplexed-readout assay that uses HepG2, a human liver cell line, with measurements taken at 24 hours after chemical dosing in a 24-well plate.ATG_CRE_CIS is one of 52 assay component(s) measured or calculated from the ATG_CIS assay. It is designed to make measurements of mRNA induction, a form of inducible reporter, as detected with fluorescence intensity signals by Reverse transcription polymerase chain reaction (RT-PCR) and Capillary electrophoresis technology.Data from the assay component ATG_CRE_CIS was analyzed into 1 assay endpoint. This assay endpoint, ATG_CRE_CIS, was analyzed with bidirectional fitting relative to DMSO as the negative control and baseline of activity. Using a type of inducible reporter, measures of mRNA for gain or loss-of-signal activity can be used to understand the reporter gene at the transcription factor-level as they relate to the gene CREB3. Furthermore, this assay endpoint can be referred to as a primary readout, because this assay has produced multiple assay endpoints where this one serves a reporter gene function. To generalize the intended target to other relatable targets, this assay endpoint is annotated to the dna binding intended target family, where the subfamily is basic leucine zipper.
Human liver HepG2 cells are transiently transfected with multiple reporter transcription units (MRTUs) in 6-well plates using FuGene 6 reagent (Roche; 3 ml FuGene/1 mg DNA). The MRTU constructs are regulated by a cis-regulating element (promoter). […] A major difference between the CIS and TRANS system is that in CIS activities of endogenous TFs are measured, whereas the TRANS assay evaluates changes in activities of exogenous, chimeric NR-Gal4 proteins. […] At the end of 24 hour incubation, total RNA was isolated using TriZol reagent (Invitrogen). The isolated RNA is then reverse-transcribed using oligo(dT) primer and Mo-MLV reverse transcriptase (Invitrogen) with DNAse I (Ambion) treatment for 30 min. The one-tenth of the produced cDNA was amplified by PCR using Taq DNA polymerase (Invitrogen) and two reporter sequence-specific primers. The PCR products were fluorescently labeled by primer extension with 6-arboxyfluorescein (6-FAM) 5'-labeled reporter sequence-specific primer (2 min at 95 C, 20 s at 68 C and 10 min at 72 C) and these products were digested with 5U of HpaI (New England Biolabs) for 2h at 37 C. The fragments were purified using Qiaquick PCR columns (Qiagen), analyzed on an ABI 3130xL genetic analyzer (Applied Biosystems) with peak positions identified by using a set of X-rhodamine (ROX)-labeled MapMarker1000 molecular weight standards (BioVentures). The raw capillary electrophoresis data was processed using Attagraph software (Attagene).

outcome, inactive:
CC=Cc1ccc(OC)c(OC)c1, Nc1c(Cl)cc(Cl)cc1[N+](=O)[O-], CCCC(=O)c1ccccc1, CS(C)=O, CCC1(C)NC(=O)NC1=O (stereo not given), Cc1ncc[nH]1, CCc1ccc(O)cc1, c1ccc2cc(Nc3ccc(Nc4ccc5ccccc5c4)cc3)ccc2c1, CC(C)(C)CC(C)(C)c1ccc(OCCOCC[N+](C)(C)Cc2ccccc2)cc1, CCCCOCC, COC(=O)c1ccc(OC)cc1, CC(C=O)Cc1ccc(C(C)(C)C)cc1 (stereo not given), CCOC(=O)[C@@H](C)Oc1ccc(Oc2nc3ccc(Cl)cc3o2)cc1, OCCOCCN1CCN(C2=Nc3ccccc3Sc3ccccc32)CC1, OC[C@H]1O[C@@H](Oc2ccc(O)cc2)[C@H](O)[C@@H](O)[C@@H]1O, CC1=NN(c2ccc(S(=O)(=O)O)cc2)C(=O)C1, N#Cc1ccc(CC(=O)c2cccc(C(F)(F)F)c2)cc1, [Cl][Au]([Cl])[Cl], CC(CN=Cc1ccccc1O)N=Cc1ccccc1O (stereo not given), O=c1[nH]c(=O)c2cn[nH]c2[nH]1, C=C(C)C(=O)OCCOCCOCCOC(=O)C(=C)C, CN(C)CCOc1ccc(/C(=C(/CCCl)c2ccccc2)c2ccccc2)cc1, O=C(Nc1ccc2c(O)c(N=Nc3ccc(N=Nc4ccc(S(=O)(=O)O)cc4)cc3)c(S(=O)(=O)O)cc2c1)c1ccccc1, CC(C)(C)C1=CC(=O)C(C(C)(C)C)=CC1=O, CC/C=C\CCOC(=O)CC, O=C1OC2(c3ccccc31)c1ccc(O)c(Br)c1Oc1c2ccc(O)c1Br, C[Si](C)(C)O[Si](C)(C)C, O=C1c2ccccc2C(=O)c2c(O)ccc(O)c21, CCCCC(CC)COC(C)=O (stereo not given), CCCSc1ccc2nc(NC(=O)OC)[nH]c2c1, C/C=C(\C)C(=O)OCCc1ccccc1, CCCCCCCCCC(=O)OC, Cc1ccc(S(=O)(=O)Oc2ccc(N=Nc3ccc(-c4ccc(N=Nc5c(O)ccc6cc(S(=O)(=O)O)cc(S(=O)(=O)O)c56)c(C)c4)cc3C)cc2)cc1, CCCCCCCCCCCCCCCC(=O)OC/C=C(C)/C=C/C=C(C)/C=C/C1=C(C)CCCC1(C)C, Cc1cc(C)nc(NS(=O)(=O)c2ccc(N)cc2)n1, Cc1ccc2c(c1)C(=O)OC2=O

AC50, active:
CCCCCCCCSCCO 100 µM, CCCCCCCCCCCC(=O)OCC(O)CO (stereo not given) 48.2 µM, COc1ccc(N=Nc2cc(C)c(N=Nc3ccc(S(=O)(=O)O)cc3)cc2OC)cc1 19.8 µM, O=C(CC(=O)c1ccccc1)c1ccccc1 51.1 µM
